Measured values published in PubChem BioAssay (NCI).
Compounds without any hit were thinned out: in the full panel of roughly 83,000, 20% have a hit.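 In brief: 96-well plates, 48 h treatment, single concentration, percent growth endpoint.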 Unmarked numbers belong to inactive results. The source made the active and inactive calls. The calls were made as follows: active = growth percent below 10; inactive = the rest.

How the values were obtained:
Experiment in all cases: NCI-60 one-dose screen, 48 h (100 = growth as untreated, 0 = no growth, -100 = all killed)
DU-145 prostate = settings: 10 µM unless noted
K-562 leukemia = settings: 10 µM unless noted
MALME-3M melanoma = settings: 10 µM unless noted
MDA-MB-231 breast = settings: 10 µM unless noted
RXF 393 renal = settings: 10 µM unless noted
SF-268 CNS = settings: 10 µM unless noted
SF-295 CNS = settings: 10 µM unless noted
SF-539 CNS = settings: 10 µM unless noted
UACC-257 melanoma = settings: 10 µM
M14 melanoma = settings: 10 µM unless noted

Structure (SMILES) | growth (DU-145 prostate) | growth (K-562 leukemia) | growth (MALME-3M melanoma) | growth (MDA-MB-231 breast) | growth (RXF 393 renal) | growth (SF-268 CNS) | growth (SF-295 CNS) | growth (SF-539 CNS) | growth (UACC-257 melanoma) | growth (M14 melanoma)
COc1cccc(-c2nc3sccn3c2-c2ccnc(NCCCNS(=O)(=O)c3ccc(F)cc3)n2)c1 | 27.7% | 16.6% | 32.4% | 53.2% | 55% | 37% | 24.7% | 66.7% | 55.2% | 18.1%
CCN(C(=O)c1cc2ccccc2[nH]1)[C@H]1CCC[C@@H](NCc2ccc(OC)cc2)C1 | 95.6% | 76.6% | 92.3% | 90.4% | 86% | 89.8% | 99.2% | 104% | 112% | 98.2%
COc1cc2c(cc1OC)C1(C)N(CC2)C(=O)OC1(C)C (stereo not given) | 112% | -78.1% (active) | 122% | 115% | 99% | 103% | 103% | 106% | 95.6% | 101%
COc1cccc(/C=C2\SC(N3CCN(c4ccccn4)CC3)=NC2=O)c1 | 101% | 82.2% | 96.8% | 99.2% | 113% | 102% | 98.6% | 110% | 101% | 103%
COc1ccc(/C=C/c2cc(N3CCOCC3)c3cc(F)c(F)cc3n2)cc1OC | 48.3% | 28.9% | 49.3% | 45.9% | 52.2% | 31.4% | 31.4% | 28.9% | 45.4% | 31.6%
COc1ccc(C2=CC(c3ccc(Oc4ccnc5cc(Cl)ccc45)c(OC)c3)c3c(nc(OC)[nH]c3=O)N2)cc1 (stereo not given) | 75.6% | 28% | 78.5% | 75.2% | 78% | 61.6% | 96.5% | 105% | 87.5% | 82.8%
N#Cc1ccc(NC(=O)c2ccc3cccnc3c2O)cc1 | 29.4% | 30.7% | 42.1% | 44.4% | 49.4% | 21.6% | 38.5% | 17.1% | 13.5% | 6.01% (active)
COc1ccc(-c2cn[nH]c2-c2cc(OC)c3c(c2)OCO3)cc1 | 12.4% | 10.1% | 30.9% | 11% | -31.3% (active) | 37.6% | -10.4% (active) | -28.7% (active) | 66.9% | 16%
COc1ccc(NC(=O)CSc2nc3ccc(Cl)cc3c(=O)n2-c2ccccc2C(F)(F)F)c(OC)c1OC | 79.1% | 92.8% | 60.8% | 54% | 60.3% | 66.7% | 60.9% | 66.9% | 86% | 91.4%
COc1ccc(-c2nc3sccn3c2-c2ccnc(NCCCNS(=O)(=O)c3ccc(F)cc3)n2)cc1 | 10.9% | 14.2% | 12.7% | 43.2% | 52.9% | 17.2% | 12.9% | 28.4% | 26.1% | 12.4%
COc1cc(C(=O)OCCCCCCCCCCC[P+](c2ccccc2)(c2ccccc2)c2ccccc2)ccc1O | 10.6% | -37.8% (active) | -77.4% (active) | -69.4% (active) | -53.4% (active) | -74.3% (active) | -31.9% (active) | -57.3% (active) | -21.6% (active) | -24.5% (active)
O=C(O)c1ccc(-n2c(=O)c3ccccc3c3ccccc3c2=O)cc1 | 113% | 103% | 109% | 106% | 108% | 99.5% | 92.7% | 97.1% | 102% | 117%
COc1ccc(/C=C/c2nc(N3CCOCC3)c3nc(Cl)c(Cl)cc3n2)cc1OC | 101% | 77.7% | 144% | 110% | 109% | 105% | 87.9% | 98.8% | 111% | 103%
CNC(=O)Cc1nc(-c2cccc(NS(=O)(=O)c3c(F)cccc3F)c2F)c(-c2ccnc(Nc3ccccc3)n2)s1 | 79.5% | 20.5% | 0.396% (active) | -14.3% (active) | -6.63% (active) | 54.9% | 101% | 68.9% | 7.77% (active) | 2.35% (active)
COc1cccc(/C=C/c2c(C(=O)O)cccc2[N+](=O)[O-])c1OC | 102% | 90.4% | 94.8% | 107% | 108% | 95.8% | 91.6% | 104% | 101% | 103%
C=CCn1c(C)nc2ccc(Nc3nc(Nc4ccc(F)cc4)nc4ccccc34)cc21 | 74.1% | 21% | 74.5% | 73.8% | 66.6% | 66% | 31.4% | 73% | 92.6% | 45.2%
COc1cc(OC)c(C(=O)/C=C/c2cccc(C#N)c2)c(OC)c1 | 15.3% | 13.7% | 35.4% | 17.1% | -3.8% (active) | 13.5% | 1.75% (active) | -7.41% (active) | 32.2% | 6.71% (active)
O=C(CNc1ccc(Cl)cc1)Nc1ccc(-c2nc3ccccc3s2)cc1 | 70.2% | 11.9% | -30.5% (active) | 37.6% | 84.2% | 24.1% | 94.6% | 78.1% | 90.9% | 44.2%
COc1ccc(C2SCC(=O)N2NC(=O)c2ccc(NC(=O)c3ccccn3)cc2)cc1OC (stereo not given) | 105% | 95.9% | 105% | 102% | 103% | 96.5% | 101% | 98.8% | 92.2% | 102%
CC(C)C[C@H](NC(=O)Cn1ccc(NCc2ccccc2)cc1=O)B(O)O | 36.6% | 15.6% | -21.2% (active) | 28% | -51.7% (active) | 3.08% (active) | 28.4% | -29.4% (active) | -3% (active) | -17% (active)
O=C(NNC(=S)Nc1ccccc1)c1ccccn1 | 42.9% | 28.6% | 24.2% | 43.5% | 35.4% | 36.7% | 42.1% | 31.5% | 18.9% | 25.3%
COc1cc(C2C=C(C)N=C3SC=C(C)N32)cc(OC)c1OC (stereo not given) | -26.7% (active) | 2.16% (active) | -54% (active) | -23.5% (active) | -89.7% (active) | -16.9% (active) | -1.7% (active) | -40.4% (active) | -38.9% (active) | -52.5% (active)
O=C1N=C(c2c(-c3[nH]c(=O)c4ccc(Br)cc4c3O)c(O)c3ccccc3c2O)C(=O)c2cc(Br)ccc21 | -38.2% (active) | 14.3% | -74.3% (active) | -8.73% (active) | -76.1% (active) | -41.4% (active) | 17.2% | -57.7% (active) | -51.6% (active) | -31.9% (active)
O=C1Nc2ccc(Br)cc2C1=N/C=c1\[nH]c(=O)/c(=C/c2ccc(Cl)cc2)s1 | 102% | 81% | 93.6% | 88.6% | 94.9% | 95.2% | 96.5% | 90.7% | 95.7% | 101%
CC1=C(C#N)C(C)(C)C(C#N)=C(C)N1 | 106% | 99.4% | 109% | 104% | 117% | 100% | 96.1% | 99.3% | 103% | 102%
Cn1cc(C=O)c2ccccc21 | 111% | 95.4% | 87.9% | 104% | 105% | 101% | 107% | 97.6% | 105% | 103%
CN(C)c1ccc(C2CC(c3ccccc3)=NN2/C=C2\SC(=O)NC2=O)cc1 (stereo not given) | 57.7% | 100% | 89% | 93.3% | 96.5% | 90.9% | 98% | 76% | 115% | 93.7%
